# Data reported in PubChem BioAssay AID1259418 (Broad Institute, 2018).
# Hit rate of the full screen: of about 3,400 compounds, about 840 (25%) were called active. Inconclusive results (about 11%) are left out. Not all results are given here. Results with a measured potency or affinity are listed apart. A number with no mark means an inactive call.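 The calls were made as follows: active = fitted half-maximal concentration of signal decrease at or below twice the sample's top tested concentration; inconclusive = flat curve between -70 and -30 percent, or poor fit; inactive = flat within 30 percent, signal rise, or potency above limit.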
# Experiment: T. gondii growth inhibition with IFN-gamma, dose response, cell-based, ME49Luc, HeLa, luciferase, 72 h (AID 1259418)
# Details: T. gondii ME49Luc in IFN-y HeLa, active compounds read low, -100% = high-dose IFN-γ control wells
smiles,measurement,setting,value
Cc1ccc(C(=O)Nc2c(C(=O)N3CCCC3)[nH]c3ccc(C)cc23)cc1,max activity,at 19.5 µM unless noted,49.7% [at 10 µM]
CCC(C)NC(=O)Cn1c(=O)c(S(=O)(=O)c2ccccc2)cc2cc(C)ccc21 (configuration not stated),max activity,at 19.5 µM unless noted,-4.98% [at 10 µM]
Cc1cc(C)cc(C(=O)N2CCC[C@@H]2C(=O)NCCc2csc(-c3ccccc3)n2)c1,max activity,at 19.5 µM unless noted,-12.7%
CCc1ccc(S(=O)(=O)N2CCC[C@@H]2C(=O)NCCc2csc(C)n2)cc1,max activity,at 19.5 µM unless noted,-9.49% [at 0.35 µM]
Cc1cc(C)c(S(=O)(=O)N2CCC[C@@H]2C(=O)NCCc2csc(-c3ccccc3)n2)cc1C,max activity,at 19.5 µM unless noted,-22.5%
Cc1nc(CCNC(=O)[C@H]2CCCN2S(=O)(=O)c2ccc(Cl)s2)cs1,max activity,at 19.5 µM unless noted,12.6% [at 0.16 µM]
CC(C)(C)c1ccc(S(=O)(=O)N2CCC[C@@H]2C(=O)NCCc2csc(-c3ccccc3)n2)cc1,max activity,at 19.5 µM unless noted,-14.7% [at 0.16 µM]
O=C(NCCc1csc(-c2ccccc2)n1)[C@H]1CCCN1S(=O)(=O)c1cccc(Cl)c1,max activity,at 19.5 µM unless noted,-25.7%
COc1ccc(CNC(=O)Nc2ccc(-c3nc(-c4ccc(C)cc4C)co3)cc2)cc1,max activity,at 19.5 µM unless noted,20.3% [at 1.35 µM]
Cc1oc(-c2ccccc2)nc1CSc1nc2c(c(=O)[nH]1)CN(Cc1ccc(F)cc1)CC2,max activity,at 19.5 µM unless noted,22.6% [at 0.35 µM]
Cc1ccc(-c2coc(-c3ccc(NC(=O)C4CCCCC4)cc3)n2)cc1,max activity,at 19.5 µM unless noted,55.5%
Cc1ccc(-c2coc(-c3ccc(NC(=O)c4cccc(C)c4)cc3)n2)cc1,max activity,at 19.5 µM unless noted,70.3% [at 10 µM]
Cc1ccc(-c2nc(Cn3nnc(-c4nc(-c5ccccc5Br)no4)c3C)c(C)o2)cc1,max activity,at 19.5 µM unless noted,-6.98% [at 5 µM]
Cc1ccccc1C(=O)N1CSC[C@@H]1C(=O)NCCc1csc(-c2ccccc2)n1,max activity,at 19.5 µM unless noted,-16.3%
COc1ccccc1-c1noc(C2CCCN2C(=O)Cc2c[nH]c3ccccc23)n1 (configuration not stated),max activity,at 19.5 µM unless noted,-7.96% [at 0.35 µM]
COc1ccccc1-c1noc(C2CCCN2C(=O)c2ccc3cc[nH]c3c2)n1 (configuration not stated),max activity,at 19.5 µM unless noted,14.5% [at 10 µM]
CCn1nccc1C(=O)Nc1ccc2c(c1)CCC(=O)N2C,max activity,at 19.5 µM unless noted,24.4%
COC[C@@H]1CN(CC2CC2)C[C@@]12CCN(CCc1ccccc1)C2,max activity,at 19.5 µM unless noted,-8.78% [at 2.6 µM]
CCOC(=O)CSc1nc(NCc2ccc(Cl)cc2)c2ccccc2n1,max activity,at 19.5 µM unless noted,29.6%
CCOC(=O)C1CCN(c2nc(-c3ccc(Cl)cc3)nc3ccccc23)CC1,max activity,at 19.5 µM unless noted,17% [at 0.35 µM]
O=C(Cn1c(=O)c(S(=O)(=O)c2ccccc2)cc2ccccc21)NCc1ccccc1,max activity,at 19.5 µM unless noted,-8.55% [at 2.6 µM]
c1ccc(-c2ccc([C@H]3[C@H]4CNC[C@@H]3N4Cc3cc(-c4ccccc4)on3)cc2)cc1,max activity,at 19.5 µM unless noted,49.3% [at 10 µM]
O=C(NC1CCCC1)N1[C@@H]2CNC[C@H]1C2c1ccc(-c2cccnc2)cc1 (some centres not stated),max activity,at 19.5 µM unless noted,19.4%
Cc1ccc2c(c1)cc(S(=O)(=O)c1ccccc1)c(=O)n2CC(=O)NC(C)C,max activity,at 19.5 µM unless noted,-9.24% [at 0.16 µM]
O=C(Nc1ccc(-c2nc(-c3cccc(Br)c3)co2)cc1)Nc1ccccc1F,max activity,at 19.5 µM unless noted,6.98%
COc1ccccc1-c1nc(Cn2nnc(-c3nc(-c4cccnc4)no3)c2C)c(C)o1,max activity,at 19.5 µM unless noted,10.3% [at 0.16 µM]
Cc1ccc2c(c1C)-n1cccc1C1(CCN(C(=O)C3CCCCC3)CC1)N2,max activity,at 19.5 µM unless noted,-20.8% [at 0.16 µM]
COc1ccc(CC(=O)N2CCC3(CC2)Nc2ccc(Cl)cc2-n2cccc23)cc1,max activity,at 19.5 µM unless noted,5.66% [at 2.6 µM]
CC(C)C(=O)N1CCC2(CC1)Nc1ccc(Cl)cc1-n1cccc12,max activity,at 19.5 µM unless noted,15.6% [at 0.68 µM]
Cc1ccc(C(=O)N2CCC3(CC2)Nc2ccc(Cl)cc2-n2cccc23)cc1,max activity,at 19.5 µM unless noted,8.29% [at 0.35 µM]
O=C(CC1CCCC1)N1CCC2(CC1)Nc1ccc(Cl)cc1-n1cccc12,max activity,at 19.5 µM unless noted,-10.7% [at 0.16 µM]
O=C(c1ccc(Cl)cc1)N1CCC2(CC1)Nc1ccc(Cl)cc1-n1cccc12,max activity,at 19.5 µM unless noted,-6.42% [at 0.35 µM]
O=C(CC1CCCCC1)N1CCC2(CC1)Nc1ccc(Cl)cc1-n1cccc12,max activity,at 19.5 µM unless noted,7.76% [at 0.35 µM]
CCC(CC)C(=O)N1CCC2(CC1)Nc1ccc(Cl)cc1-n1cccc12,max activity,at 19.5 µM unless noted,9.15% [at 0.68 µM]
CCc1onc(C)c1C1CCCN1Cc1cn(CC)c2ccc(OC)cc12 (configuration not stated),max activity,at 19.5 µM unless noted,-10.8% [at 0.35 µM]
CSc1cccc(NC(=O)Nc2ccc(-c3nc(-c4ccccc4)co3)cc2)c1,max activity,at 19.5 µM unless noted,76%
Fc1ccc(F)c(CN2[C@@H]3CNC[C@H]2C3c2ccc(-c3ccncc3)cc2)c1 (some centres not stated),max activity,at 10 µM,23.7%
same,max activity,at 21 µM,49%
COc1ccc(CCC(=O)N2CCC3(CC2)Nc2ccc(C)c(C)c2-n2cccc23)cc1,max activity,at 19.5 µM unless noted,-4.87% [at 0.68 µM]
O=C(CC1N=C2c3ccccc3N=C(SCc3ccccc3Cl)N2C1=O)NCc1ccc2c(c1)OCO2 (configuration not stated),max activity,at 19.5 µM unless noted,24.9% [at 0.16 µM]
CCc1ccc(N2CCC(C(=O)NCCc3c[nH]c4ccc(Cl)cc34)C2=O)cc1 (configuration not stated),max activity,at 19.5 µM unless noted,-15.5% [at 0.16 µM]
Cc1ccc2[nH]cc(CCNC(=O)C3CCN(c4ccc(Cl)cc4)C3=O)c2c1 (configuration not stated),max activity,at 19.5 µM unless noted,23.3% [at 10 µM]
Cc1ccccc1C(=O)N1CCC2(CC1)Nc1ccc(Cl)cc1-n1cccc12,max activity,at 19.5 µM unless noted,-3.44%
O=C(c1ccccc1Cl)N1CCC2(CC1)Nc1ccc(Cl)cc1-n1cccc12,max activity,at 19.5 µM unless noted,6.15% [at 1.35 µM]
Cc1ccc2c(c1C)-n1cccc1C1(CCN(C(=O)c3ccccc3Cl)CC1)N2,max activity,at 19.5 µM unless noted,-6.73% [at 0.35 µM]
CCOc1ccc(C(=O)N2CCC3(CC2)Nc2ccc(Cl)cc2-n2cccc23)cc1,max activity,at 19.5 µM unless noted,11.3% [at 0.68 µM]
CCOc1ccccc1C(=O)N1CCC2(CC1)Nc1cc(OC)ccc1-n1cccc12,max activity,at 19.5 µM unless noted,12% [at 2.6 µM]
Cc1ccccc1C(=O)N1CCC2(CC1)Nc1ccc(C)c(C)c1-n1cccc12,max activity,at 19.5 µM unless noted,-10.8% [at 5 µM]
Cc1ccc(-c2coc(-c3ccc(NC(=O)NCc4ccc(F)cc4)cc3)n2)c(C)c1,max activity,at 19.5 µM unless noted,-6.17% [at 0.16 µM]
CN(Cc1ccccn1)C(=O)C1=NOC2(CCN(S(=O)(=O)c3ccc(F)cc3)C2)C1 (configuration not stated),max activity,at 19.5 µM unless noted,35.3%
COc1ccc(-c2nc3c(s2)CN(C(=O)Nc2ccc(C)cc2Cl)CC3)cc1OC,max activity,at 19.5 µM unless noted,-9.18% [at 0.35 µM]
COc1ccccc1-c1nc(Cn2nnc(-c3nc(-c4cccc(Cl)c4)no3)c2C)c(C)o1,max activity,at 19.5 µM unless noted,8.57% [at 0.35 µM]
NC(=O)C1(N2CCCCC2)CCN(c2ncc(NC(=O)c3ccc(F)cc3)cc2C(=O)O)CC1,max activity,at 19.5 µM unless noted,-7.63% [at 10 µM]
Cc1ccc(C)c(-c2coc(-c3ccc(NC(=O)Nc4ccc5c(c4)OCCO5)cc3)n2)c1,max activity,at 19.5 µM unless noted,196% [at 5 µM]
CCc1nc(OCC(=O)Nc2ccc(OC)cc2OC)c2ccccc2n1,max activity,at 19.5 µM unless noted,-16.2% [at 0.35 µM]
CCOC(=O)CSC1=Nc2ccccc2C2=NC(CC(=O)NCc3ccccc3)C(=O)N12 (configuration not stated),max activity,at 19.5 µM unless noted,-17% [at 0.16 µM]
CCOc1ccccc1-c1noc(-c2nnn(Cc3nc(-c4cccc(C)c4)oc3C)c2C)n1,max activity,at 19.5 µM unless noted,-4.72% [at 5 µM]
N#C[C@H]1[C@H](c2ccc(C#Cc3cccc(F)c3)cc2)[C@@H](CO)N1C(=O)C1CCOCC1,max activity,at 19.5 µM unless noted,33.1%
N#C[C@@H]1[C@H](c2ccc(C#Cc3cccc(F)c3)cc2)[C@H](CO)N1C(=O)C1CCOCC1,max activity,at 19.5 µM unless noted,26.4% [at 10 µM]
COc1cccc(-c2nc3c(s2)CN(C(=O)NC2CCCCC2)CC3)c1,max activity,at 19.5 µM unless noted,-6.7%
COc1ccc(-c2nc(Cn3nnc(-c4nc(-c5cccs5)no4)c3C)c(C)o2)cc1,max activity,at 19.5 µM unless noted,7.54% [at 0.16 µM]
Cc1ccc(-c2noc(-c3nnn(Cc4nc(-c5ccc(C)cc5)oc4C)c3C)n2)cc1,max activity,at 19.5 µM unless noted,8.64%
COc1ccc(-c2nc(Cn3nnc(-c4nc(-c5ccc(C)cc5)no4)c3C)c(C)o2)cc1,max activity,at 19.5 µM unless noted,4.22% [at 0.16 µM]
Cc1ccc(-c2noc(-c3nnn(Cc4nc(-c5cccc(C)c5)oc4C)c3C)n2)cc1,max activity,at 19.5 µM unless noted,7.12% [at 0.68 µM]
Cc1cccc(-c2nc(Cn3nnc(-c4nc(-c5ccccc5)no4)c3C)c(C)o2)c1,max activity,at 19.5 µM unless noted,4.79% [at 0.68 µM]
CCOc1ccccc1-c1noc(-c2nnn(Cc3nc(-c4ccc(C)cc4)oc3C)c2C)n1,max activity,at 19.5 µM unless noted,-5.47% [at 1.35 µM]
COc1ccc(-c2nc(Cn3nnc(-c4nc(-c5ccccc5OC)no4)c3C)c(C)o2)cc1,max activity,at 19.5 µM unless noted,-5.44% [at 1.35 µM]
COc1ccc(-c2nc(Cn3nnc(-c4nc(-c5cc(OC)cc(OC)c5)no4)c3C)c(C)o2)cc1,max activity,at 19.5 µM unless noted,4.11% [at 0.35 µM]
CN(C)C(=O)c1ccc2nnc3ncn(Cc4ccccc4)c3c2c1,max activity,at 19.5 µM unless noted,-17.6% [at 10 µM]
COc1ccc(CCNc2nc(SCc3ccc(Cl)cc3)nc3ccccc23)cc1OC,max activity,at 19.5 µM unless noted,9.35% [at 1.35 µM]
COc1nc2c(c(C)nn2-c2ccccc2)c(C)c1CCC(=O)NCCc1c[nH]c2ccccc12,max activity,at 19.5 µM unless noted,7.44%
O=C(Nc1c(C(=O)N2CCCC2)[nH]c2ccccc12)c1ccc(Cl)cc1,max activity,at 19.5 µM unless noted,30.4% [at 10 µM]
